Results filed as inconclusive are left out. Calls of active or inactive are those of the source. Unless noted, calls follow the shape of the dose curve; as a rule, active = well fitted curve in the direction sought with a large enough effect in the repeat runs; inconclusive = weak or mixed curves; inactive = no such curve, though single readings can be large; an effect the other way counts as inactive or inconclusive.
Columns and labels:
[1] = qHTS assay to identify small molecule antagonists of the estrogen receptor alpha (ER-alpha) signaling pathway using the BG1 cell line in the presence of 0.1 nM 17-beta-estradiol - cell viability counter screen (AID 1259241); also: nearly all actives have a fitted effect of over 40% in size
Outline: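 Measures cytotoxicity alongside the ER-alpha antagonist readout: VM7Luc4E2 cells, charcoal-stripped serum, 0.1 nM 17beta-estradiol final, 22 hr compound incubation at 37C, CellTiter-Fluor fluorescence.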

[2] = qHTS assay to identify small molecule antagonists of the androgen receptor (AR) signaling pathway using the MDA cell line in the presence of 0.5 nM R1881 - cell viability counter screen (AID 1259242); also: nearly all actives have a fitted effect of over 45% in size
Outline: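 Human breast carcinoma MDA-kb2 cells, cultured without CO2, receive compounds alongside 0.5 nM (final) R1881 agonist. After 16 hr at 37C, viability is taken as live-cell protease signal.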

[3] = molecular target: Androgen receptor (Homo sapiens) (UniProt P10275); assay: qHTS assay to identify small molecule antagonists of the androgen receptor (AR) signaling pathway using the MDA cell line in the presence of 0.5 nM R1881 (AID 1259243); also: nearly all actives have a fitted effect of over 50% in size; also: potency is read from the fitted curve at half-maximal effect
Sequence of Androgen receptor (Homo sapiens) (P10275 whole entry, looked up): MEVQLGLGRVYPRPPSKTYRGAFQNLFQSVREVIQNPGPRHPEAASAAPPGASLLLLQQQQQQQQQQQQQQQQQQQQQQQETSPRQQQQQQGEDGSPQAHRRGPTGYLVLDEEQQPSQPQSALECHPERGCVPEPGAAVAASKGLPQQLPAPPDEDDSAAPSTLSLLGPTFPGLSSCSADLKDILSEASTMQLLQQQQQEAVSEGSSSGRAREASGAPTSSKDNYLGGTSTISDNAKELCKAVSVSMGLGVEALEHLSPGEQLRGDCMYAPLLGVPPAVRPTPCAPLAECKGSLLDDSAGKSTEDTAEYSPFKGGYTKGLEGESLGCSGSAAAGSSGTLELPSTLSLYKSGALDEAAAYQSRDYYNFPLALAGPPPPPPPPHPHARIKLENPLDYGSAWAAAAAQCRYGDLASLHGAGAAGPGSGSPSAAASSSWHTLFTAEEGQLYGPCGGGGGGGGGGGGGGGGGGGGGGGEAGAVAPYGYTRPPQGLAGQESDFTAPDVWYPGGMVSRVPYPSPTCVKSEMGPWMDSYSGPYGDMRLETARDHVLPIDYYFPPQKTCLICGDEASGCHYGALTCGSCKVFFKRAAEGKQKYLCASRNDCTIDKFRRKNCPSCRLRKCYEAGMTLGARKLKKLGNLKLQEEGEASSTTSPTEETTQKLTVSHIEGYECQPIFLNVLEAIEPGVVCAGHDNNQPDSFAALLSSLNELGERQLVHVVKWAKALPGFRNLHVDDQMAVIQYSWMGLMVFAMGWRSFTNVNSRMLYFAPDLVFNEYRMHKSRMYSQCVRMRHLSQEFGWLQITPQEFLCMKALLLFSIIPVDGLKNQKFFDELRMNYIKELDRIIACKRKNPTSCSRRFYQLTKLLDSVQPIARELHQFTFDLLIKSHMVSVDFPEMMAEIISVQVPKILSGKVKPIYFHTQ
Outline: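 Cells: MDA-kb2 (MMTV-luc). Stimulus: 0.5 nM R1881. Time: 16 hr, 37C, no CO2. Detection: ONE-Glo luminescence after 30 min at RT.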

[4] = qHTS assay to identify small molecule HDAC inhibitors - cell viability counter screen (AID 1259365); also: series mostly up to about 92 µM; nearly all actives have a fitted effect of over 50% in size
Outline: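 Following a 2hr exposure of overnight-plated wild-type HCT-116 cells to DMSO-delivered compounds, CellTiter-Glo was added and luminescence recorded after 30min at room temperature.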

[5] = qHTS assay to identify small molecule agonists of the sonic hedgehog signaling (Shh) pathway - cell viability counter screen (AID 1259366); also: nearly all actives have a fitted effect of over 50% in size
Outline: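 After a 4hr attachment at 37C, NIH/3T3 cells bearing an integrated Gli1-driven luciferase reporter were dosed with compounds. Treatment lasted 24hr, with the final hour including CellTiter-Fluor for a fluorescence viability measurement.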

[6] = qHTS assay to identify small molecule antagonists of the sonic hedgehog signaling (Shh) pathway - cell viability counter screen (AID 1259367); also: nearly all actives have a fitted effect of over 55% in size
Outline: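 Cytotoxicity was assessed in parallel with Shh reporter activity by measuring live-cell protease fluorescence (CellTiter-Fluor) in NIH/3T3 cells stably carrying Gli1-Luc, treated with compound under conditioned medium stimulation for 23 hr plus 1 hr reagent incubation.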

[7] = qHTS assay to identify small molecule agonists of the sonic hedgehog signaling (Shh) pathway (AID 1259368; calls by dose curve;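 also: NIH/3T3-derived 3T3Gli1-Luc cells carrying a stable Gli1-driven firefly luciferase reporter; series mostly up to about 92 µM; nearly all actives have a fitted effect of over 15% in size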)
Outline: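 Stable NIH/3T3 Gli1-Luc reporter clone; 24 hr cpd exposure after a 4 hr settling period; luminescence endpoint.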

[8] = molecular target: Estrogen receptor beta (Homo sapiens) (UniProt Q92731); assay: qHTS assay to identify small molecule antagonists of the estrogen receptor beta (ER-beta) signaling pathway (AID 1259378; active = well fitted inhibition curve with a large enough effect in the signal ratio in the repeat runs, not every such curve was filed as active; the % refers to the signal ratio)
Sequence of Estrogen receptor beta (Homo sapiens) (Q92731 whole entry, looked up): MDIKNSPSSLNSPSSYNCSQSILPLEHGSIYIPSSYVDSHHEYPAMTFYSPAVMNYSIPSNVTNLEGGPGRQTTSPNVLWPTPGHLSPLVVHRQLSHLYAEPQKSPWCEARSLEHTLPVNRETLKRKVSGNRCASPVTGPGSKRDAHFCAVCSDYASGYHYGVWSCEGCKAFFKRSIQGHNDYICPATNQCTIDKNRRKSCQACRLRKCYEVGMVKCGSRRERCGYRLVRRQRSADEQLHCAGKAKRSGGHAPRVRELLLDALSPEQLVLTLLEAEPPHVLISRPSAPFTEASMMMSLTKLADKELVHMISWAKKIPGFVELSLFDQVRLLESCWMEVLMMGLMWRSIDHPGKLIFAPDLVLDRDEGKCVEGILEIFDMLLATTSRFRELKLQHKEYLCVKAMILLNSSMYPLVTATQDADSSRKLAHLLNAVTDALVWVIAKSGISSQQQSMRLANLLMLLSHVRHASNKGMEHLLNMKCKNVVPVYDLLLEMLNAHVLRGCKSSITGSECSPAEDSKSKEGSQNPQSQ
Outline: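 ER-beta-UAS-bla HEK293T (GripTite) cells in 2% charcoal-stripped FBS medium were preincubated 6 hr at 37C, dosed with compound, then stimulated with 1 nM E2 (final) for 16 hr; beta-lactamase reporter read by B/G FRET fluorescence after 2 hr substrate loading.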

[9] = qHTS assay to identify small molecule agonists of the androgen receptor (AR) signaling pathway in the presence of an antagonist - cell viability counter screen (AID 1259379);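 also: MDA-kb2 human breast cancer cells carrying an MMTV luciferase reporter; series mostly up to about 92 µM; nearly all actives have a fitted effect of over 25% in size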
Outline: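 Counter screen for cell viability run in parallel with the AR agonist-mode luciferase assay. MDA-kb2 cells were co-treated with nilutamide (3.0uM final) and compounds, then incubated 16 hr at 37C, and CellTiter-Fluor fluorescence was measured.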

[10] = molecular target: Androgen receptor (Homo sapiens) (UniProt P10275); assay: qHTS assay to identify small molecule agonists of the androgen receptor (AR) signaling pathway in the presence of an antagonist (AID 1259381; calls by dose curve; also: nearly all actives have a fitted effect of over 15% in size; also: potency is read from the fitted curve at half-maximal effect)
Outline: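 AR antagonist background: nilutamide 3.0uM final. Cell line: MDA-kb2, MMTV-driven luciferase, responsive to both AR and GR. Exposure 16hr, 37C, no CO2; ONE-Glo luminescence.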

[11] = qHTS assay to identify small molecule antagonists of the estrogen receptor beta (ER-beta) signaling pathway - cell viability counter screen (AID 1259382); also: series mostly up to about 92 µM; nearly all actives have a fitted effect of over 55% in size
Outline: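 HEK293T ER-beta-UAS-bla, 2% charcoal-stripped FBS; compounds + 1nM E2 16 hr 37C; CellTiter-Glo luminescence, 30 min RT.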

[12] = molecular target: Estrogen receptor (Homo sapiens) (UniProt P03372); assay: qHTS assay to identify small molecule agonists of the estrogen receptor alpha (ER-alpha) signaling pathway in the presence of an antagonist (AID 1259383; calls by dose curve; also: top concentration of the series differs between compounds; nearly all actives have a fitted effect of over 15% in size)
Sequence of Estrogen receptor (Homo sapiens) (P03372 whole entry, looked up): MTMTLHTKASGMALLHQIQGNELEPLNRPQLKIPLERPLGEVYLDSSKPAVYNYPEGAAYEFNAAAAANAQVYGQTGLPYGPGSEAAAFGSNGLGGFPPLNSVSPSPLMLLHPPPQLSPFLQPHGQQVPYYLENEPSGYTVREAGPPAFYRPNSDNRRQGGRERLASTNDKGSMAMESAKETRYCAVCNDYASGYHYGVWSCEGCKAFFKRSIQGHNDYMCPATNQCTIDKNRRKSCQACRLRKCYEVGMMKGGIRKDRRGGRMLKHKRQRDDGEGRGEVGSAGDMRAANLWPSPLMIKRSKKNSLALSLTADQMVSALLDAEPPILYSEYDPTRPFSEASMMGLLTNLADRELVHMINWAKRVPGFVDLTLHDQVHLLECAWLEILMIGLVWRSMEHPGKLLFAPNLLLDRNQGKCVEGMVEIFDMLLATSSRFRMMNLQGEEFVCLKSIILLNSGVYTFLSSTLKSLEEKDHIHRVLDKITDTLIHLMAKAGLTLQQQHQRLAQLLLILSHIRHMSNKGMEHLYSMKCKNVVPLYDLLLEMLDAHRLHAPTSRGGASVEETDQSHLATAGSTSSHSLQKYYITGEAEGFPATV
Outline: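 ER-alpha agonism measured under antagonist challenge: 10.0nM ICI-182,780 (final) plus compound, 15 concentrations, 22hr, VM7Luc4E2 ERE-luciferase cells. Read by luminescence.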

[13] = qHTS assay to identify small molecule agonists or antagonists of the thyroid stimulating hormone receptor (TSHR) signaling pathway - wild type cell line counter screen (AID 1259384; calls by dose curve)
Outline: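 Wild-type HEK293 cells were plated 18 h at 37 C/5% CO2, pin-dosed with compound plus Ro20-1724 medium, held 30 min at room temperature, then given cAMP-d2 and anti-cAMP-cryptate; fluorescence was read after 1 h. Fifteen concentrations, triplicate.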

[14] = molecular target: Thyrotropin receptor (Homo sapiens) (UniProt P16473); assay: qHTS assay to identify small molecule antagonists of the thyroid stimulating hormone receptor (TSHR) signaling pathway (AID 1259385; calls by dose curve; also: nearly all actives have a fitted effect of over 20% in size)
Sequence of Thyrotropin receptor (Homo sapiens) (P16473 whole entry, looked up): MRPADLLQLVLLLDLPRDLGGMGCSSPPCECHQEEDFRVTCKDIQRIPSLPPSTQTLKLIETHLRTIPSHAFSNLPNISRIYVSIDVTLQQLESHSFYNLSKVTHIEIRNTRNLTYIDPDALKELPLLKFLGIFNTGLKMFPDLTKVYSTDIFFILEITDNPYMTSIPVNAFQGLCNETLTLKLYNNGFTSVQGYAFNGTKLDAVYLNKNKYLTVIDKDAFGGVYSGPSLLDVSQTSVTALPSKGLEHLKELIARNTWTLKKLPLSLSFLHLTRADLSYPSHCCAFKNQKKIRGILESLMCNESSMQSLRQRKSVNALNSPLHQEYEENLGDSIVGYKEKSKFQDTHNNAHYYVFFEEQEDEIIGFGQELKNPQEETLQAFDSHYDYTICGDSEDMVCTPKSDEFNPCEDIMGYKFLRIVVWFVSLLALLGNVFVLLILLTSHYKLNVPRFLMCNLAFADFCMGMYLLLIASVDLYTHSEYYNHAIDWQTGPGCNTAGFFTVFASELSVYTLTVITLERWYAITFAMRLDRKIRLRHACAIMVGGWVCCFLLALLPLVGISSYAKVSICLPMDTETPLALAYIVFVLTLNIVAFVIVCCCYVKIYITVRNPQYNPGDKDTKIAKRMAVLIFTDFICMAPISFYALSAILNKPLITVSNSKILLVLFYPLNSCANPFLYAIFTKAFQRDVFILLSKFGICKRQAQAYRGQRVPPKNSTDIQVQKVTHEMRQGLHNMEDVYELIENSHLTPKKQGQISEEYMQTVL
Outline: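 TSHR-HEK293 cells were plated and held 18 h at 37C/5% CO2, then given compound plus Ro20-1724 and stimulated with TSH at 1.5 ng/mL final. After 30 min at room temperature, cAMP was detected with cAMP-d2/anti-cAMP-cryptate (1 h) by fluorescence.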

[15] = qHTS assay to identify small molecule phospholipidosis (PLD) inducers (AID 1259344; active = well fitted curve in the direction sought with a large enough effect; an effect the other way counts as inactive or inconclusive)
Outline: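 Cells (HepG2, 900 per well) attach for 4 h, receive LipidTOX Red and compound together, incubate 24 h at 37 C, are fixed 30 min with paraformaldehyde/Hoechst, then imaged at one site per well.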

[16] = qHTS assay to identify small molecule HDAC inhibitors (AID 1259364);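 also: wild-type HCT-116 cells with endogenous class I/II HDAC activity; top concentration of the series differs between compounds; nearly all actives have a fitted effect of over 45% in size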
Outline: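 After a 2 hr compound incubation (37C, 5% CO2), HCT-116 cells seeded at 1,500/well the day before received HDAC-Glo reagent; signal read as luminescence after 30 min at room temperature.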

[17] = qHTS assay to identify small molecule antagonists of the sonic hedgehog signaling (Shh) pathway (AID 1259369; calls by dose curve; also: nearly all actives have a fitted effect of over 45% in size; also: potency is read from the fitted curve at half-maximal effect)
Outline: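 Gli1 transcriptional reporter (firefly Luc) in NIH/3T3 background, conditioned-medium activated. 24hr exposure, luminescence endpoint.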

[18] = qHTS assay to identify small molecule agonists of the estrogen receptor beta (ER-beta) signaling pathway - cell viability counter screen (AID 1259380); also: nearly all actives have a fitted effect of over 30% in size
Outline: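 In this qHTS counter screen, HEK293T cells carrying an ER-beta/UAS beta-lactamase reporter, grown in 2% charcoal-stripped FBS, received compound for 16 hr; ATP-based CellTiter-Glo luminescence was then read after 30 min at room temperature.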

[19] = molecular target: Estrogen receptor (Homo sapiens) (UniProt P03372); assay: qHTS assay to identify small molecule antagonists of the estrogen receptor alpha (ER-alpha) signaling pathway using the BG1 cell line in the presence of 0.1 nM 17-beta-estradiol (AID 1259244); also: nearly all actives have a fitted effect of over 50% in size
Outline: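 Seeding of stripped-serum-adapted VM7Luc4E2 cells, 24 h attachment, compound transfer, then 0.1 nM final 17beta-estradiol; after 22 h incubation, ONE-Glo reagent and luminescence reading.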

[20] = molecular target: Estrogen receptor beta (Homo sapiens) (UniProt Q92731); assay: qHTS assay to identify small molecule agonists of the estrogen receptor beta (ER-beta) signaling pathway (AID 1259377; active = well fitted activation curve with a large enough effect in the signal ratio in the repeat runs, not every such curve was filed as active; the % refers to the signal ratio)
Outline: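 In HEK293T cells bearing a UAS-beta-lactamase reporter under ER-beta control, DMSO-delivered compounds were incubated for 16 hr at 37C. Activity was detected as fluorescence 2 hours after LiveBLAzer B/G FRET substrate addition.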
% is scaled to controls: 0 for no effect and ±100 for the full control effect.

CNC(=O)Nc1ccc(Cl)c(Cl)c1
inactive: outcome [1] | outcome [2] | outcome [4] | Potency [5] | Potency [6] | outcome [7] | Potency [8] | Potency [9] | Potency [10] | outcome [11] | outcome [12] | outcome [13] | outcome [14]
active: Potency [3] 30.6 µM

CCCCS(=O)(=O)N[C@@H](Cc1ccc(OCCCCC2CCNCC2)cc1)C(=O)O
inactive: outcome [1] | outcome [2] | Potency [3] | PLD induction [15] -2.88% [at 1.53 µM] | Potency [16] | outcome [4] | Potency [5] | Potency [6] | outcome [7] | Potency [17] | Potency [9] | Potency [18] | Potency [10] | outcome [11] | outcome [12] | outcome [13] | outcome [14]

CCCOC(=O)CC
inactive: outcome [1] | outcome [2] | Potency [3] | outcome [19] | Potency [16] | outcome [4] | Potency [5] | Potency [6] | outcome [7] | Potency [17] | Potency [20] | Potency [8] | Potency [9] | Potency [18] | Potency [10] | outcome [11] | outcome [12] | outcome [13] | outcome [14]

CC(C)(C)c1ccc(-c2ccc(C(C)(C)C)cc2)cc1
inactive: outcome [1] | outcome [2] | Potency [3] | outcome [19] | Potency [16] | outcome [4] | Potency [5] | Potency [6] | outcome [7] | Potency [17] | Potency [20] | Potency [9] | Potency [18] | Potency [10] | outcome [11] | outcome [12] | outcome [13] | outcome [14]

CO[C@@]1(NC(=O)C(C(=O)O)c2ccc(O)cc2)C(=O)N2C(C(=O)O)=C(CSc3nnnn3C)CO[C@@H]21 (stereo partly specified)
inactive: outcome [1] | outcome [2] | outcome [19] | outcome [15] | Potency [16] | outcome [4] | Potency [5] | Potency [6] | outcome [7] | Potency [17] | Potency [9] | Potency [18] | outcome [11] | outcome [12] | outcome [13] | outcome [14]

C[C@@H]1C[C@H]2[C@@H]3C[C@H](F)C4=CC(=O)C(Cl)=C[C@]4(C)[C@@]3(F)[C@@H](O)C[C@]2(C)[C@@]1(O)C(=O)CO
active: Potency [17] 18.8 µM | Potency [10] 0.0047 µM
inactive: outcome [1] | outcome [2] | outcome [19] | outcome [15] | Potency [16] | outcome [4] | Potency [5] | Potency [6] | outcome [7] | Potency [9] | Potency [18] | outcome [11] | outcome [12] | outcome [13] | outcome [14]

CCCCCC(C)N (stereo unspecified)
inactive: outcome [1] | outcome [2] | Potency [3] | outcome [15] | Potency [16] | outcome [4] | Potency [5] | Potency [6] | outcome [7] | Potency [9] | Potency [18] | Potency [10] | outcome [11] | outcome [13] | outcome [14]

CCCCCCCCCCCCCCCCCCO
inactive: outcome [1] | outcome [2] | outcome [19] | outcome [15] | Potency [16] | outcome [4] | Potency [5] | Potency [6] | outcome [7] | Potency [9] | Potency [18] | outcome [11] | outcome [12] | outcome [13] | outcome [14]

Reference: PubChem BioAssay (Tox21)
